Measured values reported in the supplement of paper PMC6555819.

How the values were obtained:
Test in all cases: PBM binding z-score (relative to random genomic background probes); higher = stronger binding; sequences stand for … in GC…GCGATTGACAGCGTAGAATGAAGG
[1] = system: RARb homodimer (NR concentration 270 nM)
How it was run: (§1)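 The probes on custom Agilent 4×180K protein-binding microarrays were double-stranded, with 34-nt variable regions bearing direct-repeat seeds, single-nucleotide variants, half-site ablations and random human genomic background sequences. Incubation lasted 1 h with ligand-free nuclear receptor dimers in PBS pH 7.4, 2% milk, 0.02% Triton X-100, 1 mM DTT, 0.2 mg/mL BSA and 0.4 mg/ml salmon testes DNA. Antibodies against each partner (one per run) detected bound dimers, and fluorescence scans were regression-normalized. Binding z-scores take the random background probes as reference.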

[2] = system: RARg:RXRa (NR concentration 270 nM, RXRa partner concentration 90 nM)
How it was run: as §1

[3] = system: RARg homodimer (NR concentration 270 nM)
How it was run: as §1

[4] = system: RXRa DBDmut IVT, anti-RXR (DBD mutation: RXRa K156A/R161A, NR concentration 90 nM)
How it was run: as §1

[5] = system: RXRa homodimer (NR concentration 180 nM)
How it was run: as §1

[6] = system: THRa:RXRa (NR concentration 90 nM, RXRa partner concentration 90 nM)
How it was run: as §1

[7] = system: THRa homodimer (NR concentration 90 nM)
How it was run: as §1

[8] = system: VDR:RXRa (NR concentration 270 nM, RXRa partner concentration 90 nM)
How it was run: as §1

[9] = system: VDR homodimer (NR concentration 270 nM)
How it was run: as §1

| Sequence | PBM binding z-score [1] | PBM binding z-score [2] | PBM binding z-score [3] | PBM binding z-score [4] | PBM binding z-score [5] | PBM binding z-score [6] | PBM binding z-score [7] | PBM binding z-score [8] | PBM binding z-score [9] |
| --- | --- | --- | --- | --- | --- | --- | --- | --- | --- |
| TCGAGTAGGTTAGGGGCATCCAGAATGGCGTCGA | 1.01 | 0.269 | 0.268 | 0.271 | 0.71 | 1.05 | 0.256 | 0.536 | 0.462 |
| AGAACGAGGGCAATGAGTTGATCGCACGGGTGGC | 0.965 | 0.967 | 1.42 | 2.25 | 0.774 | 1.14 | -0.233 | 5.13 | 3.08 |
| CAAACTAGGTCACCGGCAGGTCAAAGTCCGCATG | 5.08 | 7.9 | 7.05 | 2.05 | 6.42 | 4.37 | 3.02 | 5.36 | 2.72 |
| CGTCAAAGTTCAACTAAGGTAACATAAAGCACGC | 4.23 | 5.98 | 6.47 | 4.9 | 5.01 | 5.25 | 1.77 | 4.72 | 3.89 |
| CCTCGGAGGACAGAAGGTCAGAGGTGTCCGCTTT | 3.67 | 3.28 | 2.68 | 0.0335 | 1.71 | 2.19 | -0.0182 | 1.24 | 0.148 |
| CTTACTGGGCCATCAGGTCATTGATATCAACGTT | 2.78 | 2.32 | 2.54 | 0.956 | 1.33 | 3.24 | 3.08 | 1.91 | 1.94 |
| TCTGCTAGCTCAACGATGGTCAGCTAATCTGCTA | -0.694 | -0.391 | -0.546 | 0.109 | -0.436 | -0.558 | -1.1 | -0.662 | -0.902 |
| TCTTGGAGATCAATAGAGGTTAAGAAAGTGCGCT | 1.39 | 0.878 | 0.376 | 0.544 | 1.5 | 3.19 | -0.339 | 2.08 | 0.159 |
| CCAACTGGGCCAAAGGTCATTGATTCCAATGCTC | 4.44 | 5.57 | 4.82 | 1.61 | 5.9 | 3.07 | 0.791 | 4.72 | 2.39 |
| ATATGTAGGTTAAGGTTCATTCAGGTTGGTTCGC | 2.18 | 2.48 | 1.47 | 3.2 | 3.38 | 2.49 | 1.4 | 5.06 | 6.72 |
| TCATATAGGTAAATGCTAGGTGAAAGACCGATCT | 0.314 | 0.683 | 0.454 | 1.44 | 1.15 | 1.32 | 0.328 | 0.73 | 0.112 |
| AGAATGAGGTTAAGATCAGAGAAACAGAATACAT | 0.686 | 2.05 | 1.45 | 0.652 | 2.36 | 2.29 | 0.47 | 1.11 | 0.291 |
| CGTCCAAGGTCATAGGAGGCCAGTGAAGACAGAT | 4.11 | 5.88 | 5.84 | 3.97 | 5.41 | 4.9 | 2.32 | 4.93 | 3.03 |
| ATTATTAGTTGAGACGAGGGCAACCGATAGGTTG | 1.64 | 1.02 | 1.18 | 0.511 | 0.708 | 2.79 | 0.878 | 1.29 | 1.63 |
| CCTTACGGGTCACGAGCTTATAGCACGACGAGCG | 3.08 | 5.67 | 5.35 | 1.94 | 6.23 | 3.07 | 0.145 | 3.95 | 0.809 |
| TAGCCTAGGTCATTGGGCCAGCATAGTACGCATC | 2.94 | 3.88 | 4.34 | 1.49 | 3.01 | 2.76 | 0.613 | 2.14 | 0.817 |
| ATCGAAAGGTCGTGAGGTGATTATACAGAAAGGC | 2.49 | 4.47 | 3.99 | 1.6 | 5.42 | 3.17 | 1.15 | 3.61 | 1.07 |
| ATCTCTAGCTAAGACTCAGTTCAGTGAAGAACGC | 0.502 | 0.00118 | -0.132 | 0.313 | 0.0167 | 0.338 | 0.471 | 0.552 | 1.11 |

| Sequence | PBM binding z-score [1] | PBM binding z-score [2] | PBM binding z-score [3] | PBM binding z-score [4] | PBM binding z-score [5] | PBM binding z-score [6] | PBM binding z-score [7] | PBM binding z-score [8] | PBM binding z-score [9] |
| --- | --- | --- | --- | --- | --- | --- | --- | --- | --- |
| CGTCCAAGGTCAAAGGTAAGTGAAGAGATGACGG | 4.06 | 6.23 | 6.89 | 3.8 | 7.74 | 3.91 | 1.96 | 4.55 | 2.48 |
| AGAATGAGGTTAAGATCAGGAAAACAGAATACAT | 0.79 | 2 | 1.73 | 0.917 | 2.65 | 2.28 | 0.529 | 1.24 | 0.435 |
| ACTTACGGGTCGACGAGGTTATAGCACGCGTATA | 1.57 | 2.39 | 1.72 | 1.2 | 2.93 | 3.05 | 0.75 | 6.05 | 2.03 |
| CCTTACGGGTCAAGGGTATAGCACGGGTGGTACG | 3.17 | 4.8 | 4.86 | 0.672 | 5.32 | 2.38 | 0.0653 | 3.22 | 0.904 |
| GATACAGGGTCAGGGCCAGAGTACGCGTATTGAT | 3.15 | 4.29 | 4.19 | 0.901 | 4.15 | 2.89 | 0.838 | 3.14 | 1.2 |
| ATCTCTAGGTTACCAAGTTCAGTGAATGCCGAAC | 2.58 | 1.88 | 1.79 | 1.48 | 1.26 | 1.97 | 1.14 | 5.85 | 3.3 |
| TCAGGCAGGTGAAGGTAACTCAGGTACGCAGTCG | 0.705 | 0.13 | -0.00372 | 0.635 | 0.357 | 1.52 | 0.723 | 0.269 | 0.051 |
| AGATGTAGGTTAGCTGGGGTCATTCAGACTAGGC | 3.53 | 3.96 | 2.72 | 1.78 | 5.24 | 5.05 | 3.03 | 5.98 | 4.8 |
| CATACAGGATCAGCTAGGCCAGAGTAGGGACGGC | -0.0161 | -0.112 | 0.213 | -0.652 | -0.0715 | -0.122 | 0.03 | -0.514 | 0.0286 |
| TCTATTAGTTGATTAGGGCAACCCAAACAGCGGA | 0.891 | 0.877 | 0.646 | 1.04 | 0.612 | 0.77 | 0.499 | 0.694 | 0.49 |
| CCTTACGCGTCACTCCAGGTTATAGCATCGGAGT | 0.704 | 0.409 | 0.416 | 0.6 | 0.294 | 2.62 | 1.07 | 0.361 | 0.782 |
| CTCGAAAGGTAGTGCTCAGGTGAGTATACCAAAC | -0.0122 | -0.12 | 0.0951 | -0.0232 | -0.198 | 1.61 | 0.482 | -0.361 | -0.438 |
| TGAATGAGGTTATAAGAGCAGGGAACGTTGCAAA | 0.269 | 1.47 | 0.87 | 0.547 | 1.87 | 1.66 | 0.0456 | 0.901 | 0.451 |
| CCCTACGGGTCACGAGGTTATAGCACGACGAGCG | 4.13 | 6.2 | 5.6 | 1.19 | 7.45 | 3.59 | 1.02 | 5.13 | 1.66 |
| TCGAGTAGGTTACTAATGGGGCATTCAGCTTTCT | 0.14 | 0.367 | 0.0579 | 0.272 | 0.291 | -0.11 | -0.967 | 0.0839 | -0.245 |
| TCAGACAGGTGATGGTAACTCAGGTACGCAGTCG | 0.401 | 0.447 | 0.147 | 0.843 | 0.688 | 0.659 | 0.545 | 0.615 | 0.532 |
| CAAACTAGGTCACCGGAAGATCAAAGTCCGCATG | 3.35 | 4.78 | 5.35 | 1.93 | 3.67 | 3.63 | 1.81 | 2.62 | 0.906 |
| GCTGCTAGGTCAACTGATGGTTAGCTAAAGCTCG | 3.25 | 4.51 | 5.52 | 1.85 | 2.81 | 2.94 | 0.862 | 1.39 | -0.316 |
